The supplement of paper PMC13380429

System: Vero E6 infected with SARS-CoV-2
Test: inhibition of SARS-CoV-2 cytopathic effect; higher = more antiviral protection, active = above 15
Conditions: 48 h

Measured: inhibition of SARS-CoV-2 cytopathic effect

CCN(CC)C(=O)N1CCN(C)CC1 [diethylcarbamazine]
inactive: 1 nM -4.87% | 8.33 nM -4.75% | 100 nM -2.46% | 833.33 nM 0.55% | 10000 nM -2.31%

N#Cc1ccc(NCCNCC(=O)N2CCC[C@H]2C#N)nc1
inactive: 1 nM 0.59% | 8.33 nM 2.4% | 100 nM -0.06% | 833.33 nM 3.35% | 10000 nM 2.5%

CC(C(=O)O)c1ccc(C(=O)c2cccs2)cc1 (stereo not given) [suprofen]
inactive: 1 nM 2.14% | 8.33 nM 0.24% | 100 nM -0.86% | 833.33 nM -2.28% | 10000 nM -2.92%

NC(=O)NO [hydroxyurea]
inactive: 1 nM 0.66% | 8.33 nM -0.23% | 100 nM 0.03% | 833.33 nM 0.46% | 10000 nM 1.29%

Cc1nc(-c2cn3c(n2)-c2ccc(-c4cnn(C(C)(C)C(N)=O)c4)cc2OCC3)n(C(C)C)n1 [taselisib]
inactive: 1 nM 3.71% | 8.33 nM 1.62% | 100 nM -1.05% | 833.33 nM -1.92% | 10000 nM -8.91%

CC(=O)Oc1ccc(C(c2ccc(OC(C)=O)cc2)c2ccccn2)cc1 [bisacodyl]
inactive: 1 nM 0.11% | 8.33 nM -1.99% | 100 nM -2.25% | 833.33 nM 1.04% | 10000 nM 2.49%

COC(=O)C1=C(C)NC(C)=C(C(=O)OCCN2CCN(C(c3ccccc3)c3ccccc3)CC2)C1c1cccc([N+](=O)[O-])c1 (stereo not given) [manidipine]
inactive: 1 nM 1.55% | 8.33 nM 1.19% | 100 nM -0.02% | 833.33 nM 1.16% | 10000 nM -7.15%
